The values that follow come from PubChem BioAssay AID1259421 (Broad Institute, 2018).

Values joined by “and” are separate entries in the source; they are usually repeats but may differ in a detail not shown here. Equal values may be shown once. The whole screen tested about 6,400 compounds, of which about 610 (9.5%) were called active. Cut-off read from the data, not from the text of the source: active = activity change below about -70%; inconclusive = no clear call, values can overlap the other calls; inactive = above that. The sample as a whole holds a higher share of actives than the screen did. Some structures have more than one record in an assay (separate samples or runs), and their calls can disagree. *1 amine or outer side, *2 acyl side, *3 side chain or, on linkers, in order; H or OH if unused. Where a SMILES comes first, the peptide text is derived from it. Bridges are numbered along the chain shown (N, C = ends). Roman numbers before positions name the chains, in order. [ ]: non-standard residue; d: D form. Actinocin(9to1) = Cc1c2oc3c(C)ccc(C(=O)[*:1])c3nc-2c(C(=O)[*:2])c(N)c1=O; NMeV = CN[CH](C(=O)O)C(C)C; Sar = CNCC(=O)O

The assay is described as follows: Toxoplasma gondii ME49Luc growth in HeLa cells, luciferase, no IFN-y, primary screen (AID 1259421). Particulars: T. gondii ME49Luc in HeLa, 72 h, stronger effect = lower value, concentration not given here.
Regarding `OCCN1CCN(CC/C=C2/c3ccccc3Sc3ccc(Cl)cc32)CC1`, the activity change, negative = inhibition is -82.3% (active).
The result for `Oc1cc2c(c(Cl)c1O)CCNC[C@@H]2c1ccccc1` reads -18.1% (inactive); that for `CCC(C(N)=O)c1ccccc1` (configuration not stated), -4.72% (inactive); that for `O=C(Nc1c(-c2cccs2)nc2ccccn12)c1ccc(Cl)cc1`, 6.95% (inactive).
In the case of `Cc1cc(S(=O)(=O)O)c2c(C)ccc(C(C)C)cc1-2` it was 0.707% (inactive).
The result for `Cn1ccc2cc3c(cc21)CCN3C(=O)Nc1cccnc1` reads 104% (inactive) and 4.22% (inactive); that for `O=C(Nc1ccncc1)c1cc([N+](=O)[O-])ccc1Cl`, -81.1% (active) and -86.9% (active).
For the compound `COC1C=COC2(C)Oc3c(C)c(O)c4c(c3C2=O)C2(C=C(NC(=O)/C(C)=C\C=C/C(C)C(O)C(C)C(O)C(C)C(OC(C)=O)C1C)C4=O)OCC(=O)O2` (configuration not stated), the activity change, negative = inhibition was -2.28% (inactive).
In the case of `Cn1cc(-c2cnc3ccc4ccc(CS(=O)(=O)NCc5ccccn5)cc4c(=O)c3c2)cn1` it was -4.03% (inactive).
With `O=c1oc(-c2ccc(C(F)(F)F)cc2)nn1Cc1cc(Cl)ccc1O`, the activity change, negative = inhibition is 24.7% (inactive) and -12.8% (inactive).
In the case of `CC(C)CN(C[C@@H](OP(=O)(O)O)[C@H](Cc1ccccc1)NC(=O)O[C@H]1CCOC1)S(=O)(=O)c1ccc(N)cc1` it was -5.19% (inactive); in that of `CC(=O)C1(O)Cc2c(O)c3c(c(O)c2C(OC2CC(N)C(O)C(C)O2)C1)C(=O)c1c(O)cccc1C3=O` (configuration not stated), -82.5% (active); in that of `COC(=O)N1CCN(Cc2cccc(NC(=O)Nc3ccc(C)nc3)c2F)CC1`, 9.25% (inactive).
For the compound `C=CC(=O)NCc1ccccc1`, the activity change, negative = inhibition is 10.8% (inactive).
The result for `COc1ccccc1N1CCN(CCCCNC(=O)c2ccc3ccccc3c2)CC1` reads -12.8% (inactive).
Take `COc1cc2c(cc1OC)CN(CCc1ccc(NC(=O)c3cc(OC)c(OC)cc3NC(=O)c3cnc4ccccc4c3)cc1)CC2`: the activity change, negative = inhibition is 1.38% (inactive).
In the case of `C/C(=N\NC(=O)[C@@H]1C(=O)NC[C@H]1c1ccccc1)c1cccc(Br)c1` it was 1.33% (inactive).
`COc1cc([C@@H]2Oc3c(O)cc([C@H]4Oc5cc(O)cc(O)c5C(=O)[C@@H]4O)cc3[C@H]2CO)ccc1O`: the activity change, negative = inhibition was -10.5% (inactive).
In the case of `C[n+]1cccc(C(=O)O)c1` it was 14.5% (inactive).
The result for `O=C1CSC(=O)N1` reads 20.7% (inactive); that for `Nc1ccc(-c2ccc3ncc4ccc(=O)n(-c5cccc(C(F)(F)F)c5)c4c3c2)cn1`, -76.7% (active); that for `COc1ccc(C(=O)NCc2ccc(OCCN(C)C)cc2)cc1OC`, -2.71% (inactive).
The result for `CC1=C(C(=O)O)N2C(=O)[C@@H](NC(=O)C(N)c3ccc(O)cc3)[C@H]2SC1` (some centres not stated) reads 4.06% (inactive); that for `CN(C)N(C)C(=O)[C@@]1(Cc2ccccc2)CCCN(C(=O)[C@@H](Cc2c[nH]c3ccccc23)NC(=O)C(C)(C)N)C1`, 17.2% (inactive); that for `C=C1[C@H]2CC[C@@]3(C)[C@H](c4ccoc4)OC(=O)C[C@]13O[C@H]1C[C@H](O)C(C)(C)[C@H](CC(=O)OC)[C@]12C`, -4.68% (inactive).
With `C=CCn1c(=O)n(C2OC(CO)C(O)C2O)c2nc(N)[nH]c(=O)c21` (configuration not stated), the activity change, negative = inhibition was 0.162% (inactive).
On to `CC(C)(C)c1ccc(C(O)CCCN2CCC(C(O)(c3ccccc3)c3ccccc3)CC2)cc1` (configuration not stated), for which the activity change, negative = inhibition is -86.1% (active) and 8% (inactive).
In the case of `CN(C)C(=N)N=C(N)N` it was 11% (inactive) and -0.508% (inactive).
In the case of `C=C[C@@H](C1=CC(=O)C(OC)=C(OC)C1=O)c1ccccc1` it was -1.89% (inactive); in that of `CC(C)(c1ccc(O)cc1)c1ccc(O)cc1`, 6.99% (inactive); in that of `O=C(Nc1ccccc1)c1cc([N+](=O)[O-])ccc1Cl`, 14.5% (inactive) and 9.52% (inactive).
In the case of `Cc1cc(C(C)Nc2ccccc2)c2nc(N3CCOCC3)cc(=O)n2c1` (configuration not stated) it was 14.5% (inactive); in that of `CC(=O)Nc1cccc(-n2c(=O)n(C3CC3)c(=O)c3c(Nc4ccc(I)cc4F)n(C)c(=O)c(C)c32)c1`, 19.3% (inactive).
As to `Cc1ccc(S(=O)(=O)Nc2nc3ccccc3nc2Nc2ccc3nsnc3c2)cc1`, the activity change, negative = inhibition is 1.14% (inactive).
The result for `Nc1nc(Cl)nc2c1ncn2[C@@H]1O[C@H](CO)[C@@H](O)[C@@H]1F` reads -81.3% (active); that for `COC(=O)Nc1nc2ccc(S(=O)c3ccccc3)cc2[nH]1` (configuration not stated), 1.33% (inactive) and 7.44% (inactive) and -54.7% (inactive); that for `COc1ccc(CCN(C)CCCN2CCc3cc(OC)c(OC)cc3CC2=O)cc1OC`, 10.1% (inactive).
In the case of `CCCCC(C=O)NC(=O)C(CC(C)C)NC(=O)OCc1ccccc1` (configuration not stated) it was 10.2% (inactive); in that of `CC(C)[C@H](NS(=O)(=O)c1ccc(-c2ccc(Br)cc2)cc1)C(=O)O`, 4.75% (inactive).
As to `Cc1c2oc3c(C)ccc(C(=O)N[C@@H]4C(=O)N[C@H](C(C)C)C(=O)N5CCC[C@H]5C(=O)N(C)CC(=O)N(C)[C@@H](C(C)C)C(=O)O[C@@H]4C)c3nc-2c(C(=O)N[C@@H]2C(=O)N[C@H](C(C)C)C(=O)N3CCC[C@H]3C(=O)N(C)CC(=O)N(C)[C@@H](C(C)C)C(=O)O[C@@H]2C)c(N)c1=O` (I: T[dV]P[Sar][NMeV] / II: T[dV]P[Sar][NMeV]; ester I:1-I:C, II:1-II:C; linker I:N-II:N via Actinocin(9to1)), the activity change, negative = inhibition was -88.5% (active).
The result for `Cc1c2oc3c(C)ccc(C(=O)OC(C)C4NC(=O)C(C(C)C)N(C)C(=O)CN(C)C(=O)C5CCCN5C(=O)C(C(C)C)NC4=O)c3nc-2c(C(=O)OC(C)C2NC(=O)C(C(C)C)N(C)C(=O)CN(C)C(=O)C3CCCN3C(=O)C(C(C)C)NC2=O)c(N)c1=O` (configuration not stated) (I: cyclo([Sar][NMeV]TVP) / II: cyclo([Sar][NMeV]TVP); linker I:3-II:3 via Actinocin(9to1); configuration not given here) reads -87.1% (active).
In the case of `CC(C)[C@](O)(c1ccc2cc(OC(F)F)c(OC(F)F)cc2c1)c1cn[nH]n1`, the activity change, negative = inhibition is 29.6% (inactive).
The result for `C=C1C(=O)O[C@H]2[C@H]1CC/C(C)=C\CC[C@@]1(C)O[C@@H]21` reads 7.41% (inactive); that for `CN(C)CC/C=C1/c2ccccc2Sc2ccc(Cl)cc21`, -62.1% (inactive) and 35.6% (inactive); that for `Cn1cnc2c(NCc3ccccc3)nc(NCCO)nc21`, 10.2% (inactive).
Turning to `COc1cc2ncnc(Nc3ccc(O)c(Br)c3)c2cc1OC`, the activity change, negative = inhibition is -58.4% (inactive).
The result for `CC(=O)OCC(=O)[C@@]1(O)[C@@H](C)CC2C3CCC4=CC(=O)C=C[C@]4(C)[C@@]3(F)[C@@H](O)C[C@@]21C` (some centres not stated) reads -12.5% (inactive).
In the case of `O=C(O)CSc1nnc(Br)n1-c1ccc(C2CC2)c2ccccc12` it was 0.38% (inactive); in that of `CCC1(O)CC2CN(CCc3c([nH]c4ccccc34)C(C(=O)OC)(c3cc4c(cc3OC)N(C)C3C(O)(C(=O)OC)C(C(=O)OC)C5(CC)C=CCN6CCC43C65)C2)C1` (configuration not stated), -82.9% (active).
In the case of `Clc1ccc(N/N=C(\c2ccccc2)c2ccccn2)nc1` it was 31.4% (inactive); in that of `Clc1ccc(CSC(Cn2ccnc2)c2ccc(Cl)cc2Cl)cc1` (configuration not stated), -80.3% (active) and -86.4% (active); in that of `NC(COCc1ccccc1)C(=O)O` (configuration not stated), 2.58% (inactive).
On to `CCCCCCCCCCCCCCCC(=O)C1C(=O)OC(CO)C1=O` (configuration not stated), for which the activity change, negative = inhibition was 6.7% (inactive).
In the case of `C[C@H]1O[C@@H](O[C@H]2[C@@H](O)C[C@H](O[C@H]3[C@@H](O)C[C@H](O[C@H]4CC[C@]5(C)C6CC[C@]7(C)[C@@H](C8=CC(=O)OC8)CC[C@]7(O)C6CC[C@@H]5C4)O[C@@H]3C)O[C@@H]2C)C[C@H](O)[C@@H]1O` (some centres not stated) it was -83.2% (active) and -93.3% (active); in that of `C[C@H]1O[C@@H](O[C@H]2[C@@H](O)C[C@H](O[C@H]3[C@@H](O)C[C@H](O[C@H]4CC[C@]5(C)C6C[C@@H](O)[C@]7(C)[C@@H](C8=CC(=O)OC8)CC[C@]7(O)C6CC[C@@H]5C4)O[C@@H]3C)O[C@@H]2C)C[C@H](O)[C@@H]1O` (some centres not stated), -76.7% (active) and -101% (active); in that of `COc1ccc2c(c1OC)C(=O)O[C@@H]2C1c2c(cc3c(c2OC)OCO3)CCN1C` (some centres not stated), 8.49% (inactive).
Take `CCCCC(F)(F)C(=O)CC[C@H]1[C@H](O)CC(=O)[C@@H]1CCCCCCC(=O)O`: the activity change, negative = inhibition was 34.9% (inactive) and 7.68% (inactive).
The result for `c1ccc(Cn2c(N3CCNCC3)nc3ccccc32)cc1` reads 6.11% (inactive); that for `COc1ccc(C(=O)/C=C/c2ccccc2)cc1`, 157% (inactive).
In the case of `NC(=O)c1ccc(-c2nc(-c3ccc4c(c3)OCO4)c(-c3ccccn3)[nH]2)cc1` it was -37% (inactive); in that of `CNCCn1c(=O)c2cc(OC)c(OC)cc2c2cnc3cc4c(cc3c21)OCO4`, -94.2% (active); in that of `Cn1cc(C(=O)OCC2CCN(CCNS(C)(=O)=O)CC2)c2ccccc21`, 1.88% (inactive) and 6.2% (inactive).
